The assay has as its system Plasmodium falciparum. In words: GSK_TCMDC: Inhibition of Plasmodium falciparum 3D7 in whole red blood cells, using parasite LDH activity as an index of growth. Test compounds present at 2uM. In kind it is functional.
One may read the Inhibition as how much of the control response was suppressed. A higher Inhibition goes with strong suppression. `CCOC(=O)CCCOc1cc(Cc2cnc(N)nc2N)cc(OC)c1OC` displayed an Inhibition of 97%. `O=C(N[C@@H](Cc1ccccc1)C(=O)NCc1cccc2ccccc12)c1ccc(O)c(-c2ccc(Cl)c(Cl)c2)c1` showed an Inhibition of 100%. The result for `COCCN1CCC(NCC(C)(C)c2nc(-c3ccc(Cl)c(O)c3)c(-c3ccncc3)[nH]2)CC1.Cl` reads 100%; that for `O=C(Nc1cc(Cl)ccc1Cl)N[C@H]1CCN(CCCCCNC(=O)C2CC2c2ccc(Cl)c(Cl)c2)C1` (stereo not given in full), 97%.

In turn, `COC(=O)c1cccc(CNCc2ccc(-c3ccc(-c4nc5cc(F)ccc5[nH]4)s3)cc2)c1.O=C(O)C(F)(F)F` registered an Inhibition of 100%. `Cc1c(Br)cc2nc(-c3ccc(C(=O)NC4CCN(Cc5ccccc5)CC4)cc3)[nH]c2c1C`: the Inhibition was 100%. The result for `Cl.N=C(NCCCCC1CCCCC1)c1cccc(C(=N)NCCCCC2CCCCC2)n1` reads 100%.

In the case of `Cc1ccc(OC2CCN(CCCCC3(C)C(=O)Nc4ccccc43)CC2)cc1.Cl` (stereo not given), the Inhibition is on record as 100%. The result for `COc1ccc(C=NNc2nc3ccccc3[nH]2)cc1O` reads 95%; that for `CCCCOc1cc(C)nc2ccc(NC(=O)COCC(=O)Nc3ccc4nc(C)cc(OCCCC)c4c3)cc12`, 90%. Take `O=C(Nc1ccc(-c2nc3ccccc3[nH]2)cc1)c1ccc(Cl)c([N+](=O)[O-])c1`: the Inhibition is reported as 99%. In turn, `Nc1c(Cl)cc(C(O)CNCCCCCCOCCc2ccc(CO)s2)cc1Cl.O=C(O)/C=C/C(=O)O` (stereo not given) gave an Inhibition of 86%. For the compound `Cc1ccc(O)c(Nc2c3c(c(C#N)c4nc5ccccc5n24)CCC3)c1`, the Inhibition is recorded as 85%. In the case of `COc1ccc2ncc(Cl)c(CCN3CCC(NCc4ccc5c(n4)NC(=O)CO5)CC3)c2c1.Cl`, the Inhibition is 92%.

`Cc1ccccc1C1CCN(c2ncc(C(=O)Nc3ccccc3)cc2Cl)CC1.O=C(O)C(F)(F)F` returned an Inhibition of 83%. `Cc1ccc(NCC(=O)Nc2ccc(F)c(Cl)c2)cc1S(=O)(=O)N1CCOCC1` displayed an Inhibition of 98%. Then `CO/C(=C\C=C\c1cc2cc(Cl)c(Cl)cc2[nH]1)C(=O)NCCCN1CCN(c2cccc(Cl)c2)CC1`, with 100%; and `CCN1CCC(N(Cc2ccc(-c3ccc(C(F)(F)F)cc3)cc2)C(=O)Cn2c(CCc3cccc(F)c3F)cc(=O)c3ccccc32)C1.O=C(O)C(O)C(O)C(=O)O` (stereo not given), with 93%; and `Cn1cncc1-c1ccc2c(-c3ccsc3)cnc(N)c2c1`, with 97%.

For `CC1CCN(c2nc(C(=O)Nc3cccc4c3CCCC4)c(C(C)C)s2)CC1.O=C(O)C(F)(F)F`, the Inhibition was 96%.

As to `COc1ccc(NS(=O)(=O)c2cc(NC(=O)Cn3ccccc3=O)ccc2N2CCCCC2)cc1`, the Inhibition was found to be 92%. The result for `Cl.Clc1ccc(OCc2ccccc2)c(Cc2ccc(-c3nc4cnccc4[nH]3)o2)c1` reads 99%; that for `O=C(Nc1cc(C(F)(F)F)cc(C(F)(F)F)c1)N1CCC(CCN2CCC(c3c[nH]c4ccccc34)CC2)CC1`, 91%; that for `COc1cc(/C=C/C(=O)NCC(CCNc2cc(=O)c3ccccc3[nH]2)NCc2cc(Br)cc(Br)c2)cc(OC)c1` (stereo not given), 90%.

`Cc1ccc(O)cc1Nc1ccnc2cc(-c3ccncc3)ccc12.Cl`: the Inhibition is given as 100%. `COc1ccc(CCN(Cc2cccs2)C(=O)c2cc3sccc3n2C)cc1OC` gave an Inhibition of 94%.

`CC(C)COc1ccc(Cl)cc1Nc1nc(-c2nc3ccccc3[nH]2)cs1.Cl` showed an Inhibition of 96%. Then `Cc1cc(N/N=C/c2ccccc2[N+](=O)[O-])c2cc(F)ccc2n1`, with 100%.

For `O=C(O)C(F)(F)F.Oc1ccc(-c2nc3c(N4CCN(Cc5ccccc5)CC4)cccc3n2C2CCNCC2)cc1`, the Inhibition turned out to be 85%. Turning to `COc1ccccc1NC(=O)Nc1cccc(-c2cccc(-c3nc4cc(C(F)(F)F)ccc4[nH]3)c2)c1`, the Inhibition was 100%. In turn, `CCN1CCN(c2cc(C)c3cc(NC(=O)c4ccc([N+](=O)[O-])c(C)c4)ccc3n2)CC1` gave an Inhibition of 92%. For `Cc1noc(C)c1-c1ccc2c(Nc3cccc4c3-c3ccccc3C4=O)c(C(=O)NCc3ccccc3I)cnc2c1`, the Inhibition was 99%. Compound `COC(=O)c1c(C#N)c(OC)cc(O)c1CSC[C@H](Nc1nc(-c2ccc([N+](=O)[O-])cc2)cs1)C(=O)NCCN1CCCCC1` registered an Inhibition of 85%. `FC(F)(F)c1ccc2[nH]c(-c3ccc(-c4cccc(CN5CCC(CCN6CCCCC6)CC5)c4)cc3)nc2c1.O=C(O)C(F)(F)F` gave an Inhibition of 100%. Then `COc1ccccc1CCNc1nc(C)cc(N[C@@H](Cc2ccccc2)C(=O)NCCCOC(C)C)n1.O=C(O)C(F)(F)F`, with 99%. `Cc1ccc(CN2CCC(Oc3cccc(NC(=O)c4ccc(C(F)(F)F)cc4)c3)CC2)cc1.O=C(O)C(F)(F)F`: the Inhibition amounted to 92%. Then `CCN(CC)CCN(Cc1ccc(-c2ccc(C(F)(F)F)cc2)nc1)C(=O)Cn1cc(Cc2cnn(C)c2)c(=O)n2nc(-c3ccccc3)cc12.O=C(O)C(O)C(O)C(=O)O`, with 97%. The result for `CC(C)c1cc2c(ccc3nc(N)nc(N)c32)[nH]1` reads 93%; that for `Cc1cc(Nc2nc(Nc3cccc(Cl)c3)nc3ccccc23)n[nH]1`, 100%; that for `Cc1cc(CNC(c2ccccc2)C2CCC2)cc(C)c1O` (stereo not given), 94%.

For the origin of these results see ChEMBL document CHEMBL1157539, “Thousands of chemical starting points for antimalarial lead identification” (Nature, 2010).
